Source: PubChem BioAssay
Nox1 inhibitor: inhibitors of human NADPH oxidase 1 (Nox1). 16,000 tested, 0.81% active. Q9Y5S8. AID 1792. HT29 cells, luminol chemiluminescence ROS. inhibition, % at 6.7 µM
Target sequence (Q9Y5S8 whole entry, looked up): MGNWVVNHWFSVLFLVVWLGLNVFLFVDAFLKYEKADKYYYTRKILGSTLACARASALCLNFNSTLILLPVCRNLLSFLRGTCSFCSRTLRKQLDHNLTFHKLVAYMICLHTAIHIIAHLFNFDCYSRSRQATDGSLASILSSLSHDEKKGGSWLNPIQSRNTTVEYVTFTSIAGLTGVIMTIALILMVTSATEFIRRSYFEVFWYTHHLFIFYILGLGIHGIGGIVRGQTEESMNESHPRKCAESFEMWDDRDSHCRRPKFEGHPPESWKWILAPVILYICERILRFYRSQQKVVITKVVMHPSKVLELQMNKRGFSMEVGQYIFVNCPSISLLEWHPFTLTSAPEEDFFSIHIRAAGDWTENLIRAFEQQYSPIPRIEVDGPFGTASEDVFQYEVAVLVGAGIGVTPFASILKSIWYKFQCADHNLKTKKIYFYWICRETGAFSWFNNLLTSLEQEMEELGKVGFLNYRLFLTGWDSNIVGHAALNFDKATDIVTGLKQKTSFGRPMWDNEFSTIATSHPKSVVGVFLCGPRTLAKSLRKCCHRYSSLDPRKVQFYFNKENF
PME-1 Maybr inh: PME-1 (human) inhibition, Maybridge primary screen. Q9Y570. 16,000 tested, 0.5% active. recombinant PME-1, FP-Rh probe fluorescence polarization. inhibition, % at 9 µM; in the data active = inhibition above about 30%
NOTCH agonist: agonists of NOTCH signaling | NOTCH signaling luciferase reporter cells, luminescence | activation, % at 2.5 µM | 15,000 tested, 0.4% active; in the data active = activation above about 2.2%
luminol inh ctr: luminol signal inhibition, Nox1 inhibitor counter-screen; HRP/luminol/H2O2 chemiluminescence counterscreen; inhibition, % at 6.7 µM; 16,000 tested, 0.4% active; note: reference of the scale not given here
Large screens that a line does not name were inactive. A selection: hits, their analogues and other compounds. The true share with any hit is near 1.8%. Cut-off read from the data, not from the text of the source, unless noted: active = inhibition above about 75%; inactive = the rest.

COC(=O)c1sccc1-c1ccc(/C=N/OCc2cc(F)cc3c2OCOC3)o1	none
CCC(C)(C)C1CCc2c(sc(NC(=O)c3ccccc3C(=O)O)c2C#N)C1 (stereo not drawn)	PME-1 Maybr inh 33
CN(C)c1ccc(/C=C(\C#N)C(=O)c2cccs2)cc1	none
CSc1nc(NS(=O)(=O)c2cc(Cl)sc2Cl)nn1C	none
O=[N+]([O-])c1ccc(S(=O)(=O)c2cc(Cl)ccc2Cl)[n+]([O-])c1	NOTCH agonist 3.6
O=C(Oc1ccc([N+](=O)[O-])cc1)c1c(Cl)cccc1Cl	none
Nc1ccc(Nc2ccc(N)cc2S(=O)(=O)O)cc1	PME-1 Maybr inh 44
S=c1nc[nH]c2[nH]ncc12	luminol inh ctr 80
COC(=O)c1ccccc1S(=O)(=O)N1CCN(c2ncccn2)CC1	none
COC(=O)c1sccc1NC(=S)NCCN1CCNC1=O	luminol inh ctr 99
Nc1cc(S(=O)(=O)O)c(N)c2c1C(=O)c1ccccc1C2=O	PME-1 Maybr inh 99 (no result: NOTCH agonist)
O=[N+]([O-])c1cc(C(F)(F)F)cc([N+](=O)[O-])c1Sc1ncc2ccccn12	Nox1 inhibitor 102 (no result: NOTCH agonist)
CSc1ccc(/C=C/c2onc(C)c2[N+](=O)[O-])s1	PME-1 Maybr inh 64
COc1ccc(C(C#N)(CCC#N)CCC#N)cc1	none
FC(F)(F)c1cccc(-n2c(Cc3ccccc3)n[nH]c2=S)c1	none
O=C(NNC(=O)c1cccs1)c1ccc2ncccc2c1	none
CS(=O)(=NS(=O)(=O)c1ccc(Cl)cc1)c1ccccc1 (stereo not drawn)	PME-1 Maybr inh 41
O=[N+]([O-])c1ccc(NC(=S)Nc2cccc(C(F)(F)F)c2)cc1	none
N#CC(Sc1ccccc1)c1ccccc1 (stereo not drawn)	none
COc1ccc(OC)c(S(=O)(=O)Nc2cccc(Cl)c2)c1	none
COc1cccc(NC(=S)NNc2ccc([N+](=O)[O-])cc2)c1	Nox1 inhibitor 98
COC(=O)c1sccc1NC(=O)CC1C(=O)NCCN1C(=O)c1ccccc1 (stereo not drawn)	PME-1 Maybr inh 46
Cc1cc(NNC(=O)c2ccccc2Cl)nc2c1c(C)nn2C	Nox1 inhibitor 78
Cc1cc(NC(=O)CSc2n[nH]c(=O)n2-c2ccc3c(c2)OCCO3)n(-c2ccccc2)n1	NOTCH agonist 2.2
COc1ccc(CC(=O)Nc2ccc(-c3cnco3)cc2)cc1OC	none
Cc1csc(SCC(=O)NNS(=O)(=O)c2cc(C(F)(F)F)cc(C(F)(F)F)c2)n1	none
O=S(=O)(Nc1ccc(N2CCCCC2)cc1)c1cc(Cl)sc1Cl	Nox1 inhibitor 102
O=C(NNc1nc(-c2cccs2)cs1)c1ccc(Cl)cc1	none
CN(C)Nc1ccc([N+](=O)[O-])c(NN(C)C)c1C#N	Nox1 inhibitor 81
COCCC[n+]1c(C)csc1Nc1ccc(Cl)cc1	none
CC(=O)Nc1scc(C)c1C(N)=O	none
Cc1cc(NC(=O)COC(Cc2ccccc2)C(F)(F)F)no1 (stereo not drawn)	none
CCN(CC)c1ccc(NS(=O)(=O)c2ccc(F)cc2)cc1	Nox1 inhibitor 102
COc1cc(NC(=O)c2cc(C)oc2C)cc(OC)c1OC	none
FC(F)(F)c1cccc(CSc2n[nH]c(=S)s2)c1	luminol inh ctr 99
O=C1c2ccccc2C(=O)c2c(O)ccc(O)c21	PME-1 Maybr inh 40
CC(C)C(=O)NNc1nc2c(c(=O)n(C)c(=O)n2C)n1Cc1ccc(Cl)cc1	Nox1 inhibitor 100
CCOC(=O)c1ccc(NC(=O)C(=S)NCc2ccccc2)cc1	none
C=C(C#N)CN1CCN(CC(=C)C#N)CC1	none
O=[N+]([O-])c1cccnc1Sc1ncc2ccccn12	none
CSc1nnc(SC2=CC(=O)CC(c3ccccc3)C2)s1 (stereo not drawn)	NOTCH agonist 3.3
CCOC(=O)c1ccc(NC(=S)NC)cc1	NOTCH agonist 2.9
S=c1[nH]nc(-c2cnccn2)s1	none
Cc1csc2ncnc(NNS(=O)(=O)c3cc(C(F)(F)F)cc(C(F)(F)F)c3)c12	Nox1 inhibitor 102
Cc1ccc(C)c2c1C(=O)c1ccccc1C2=O	none
COc1ccc(NS(=O)(=O)c2ccc(C)cc2)c([N+](=O)[O-])c1	none
O=[N+]([O-])c1ccc(-c2cc3cc(Cl)ccc3o2)cc1	none
O=C(NC1(O)C(=O)c2ccccc2C1=O)c1ccc(-c2csnn2)cc1	none
CNC(=S)NNC(=O)c1c(C)nc2cc(C)ccn12	Nox1 inhibitor 97
CCC(CO)NC(=S)Nc1ccsc1C(=O)OC (stereo not drawn)	none
O=C(Nc1cccc2[nH]ccc12)C1CCCCC1	NOTCH agonist 2.3
CSc1cccc(NC(=S)NCc2ccc(C#N)cc2)c1	PME-1 Maybr inh 61
CC(C)(C)c1csc(NNC(=O)c2ccc(Cl)cc2)n1	Nox1 inhibitor 85
COc1ccc(S(=O)(=O)Nc2cc(C)c(C)cc2[N+](=O)[O-])c(OC)c1	PME-1 Maybr inh 33
